Laboratory results published in PubChem BioAssay (EPA / NIEHS).
Results filed as inconclusive are left out. Calls of active or inactive are those of the source. How the source made its calls: active means hit-call score of the fitted dose curve at least 0.9, where 1 is the maximum; inconclusive means response in the unintended direction; inactive means score below 0.9.

Experiment: ACEA_ER_80hr: ACEA Biosciences xCELLigence Real-Time Cell Analysis on Estrogen Receptor Agonism for Proliferation (AID 2282667)
Details: T47D proliferation, impedance (xCELLigence), 80 h
In short: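 T-47D cells monitored by electrical impedance (xCELLigence) with compound present throughout; 80 h timepoint, positive-direction fitting versus DMSO. Eight-point 1:4 dilutions from 100 uM final, duplicate plates.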

| SMILES | outcome | AC50 |
| --- | --- | --- |
| CC1=CC[C@@H]2C[C@H]1C2(C)C | inactive | – |
| CC1=CC(O)CC(C)(C)C1 (stereo unspecified) | inactive | – |
| CC(C)N(c1ccccc1)C(C)C | inactive | – |
| CCNC(=S)NCC | inactive | – |
| CCCCCCCCOC(=O)c1ccc(O)cc1 | – | 521 nM (active) |
| CCCCN(CCO)CCO | inactive | – |
| C1=COCCC1 | inactive | – |
| O=S1(=O)CC=CC1 | inactive | – |
| CC(CO)c1ccccc1 (stereo unspecified) | inactive | – |
| CCCCC1CCCCC(=O)O1 (stereo unspecified) | inactive | – |
| NC(=O)c1c(Cl)cccc1Cl | – | 168 nM (active) |
| O=C(O)C(F)(F)C(F)(F)C(F)(F)C(F)(F)C(F)(F)C(F)(F)C(F)(F)C(F)F | – | 14600 nM (active) |
| CCCCCCCCCCCCOC(C)=O | inactive | – |
| O=C(C=Cc1ccccc1)OCCCc1ccccc1 | inactive | – |
| CC/C=C\CCOC(=O)C(C)C | inactive | – |
| CCCCCC1CCC(=O)O1 (stereo unspecified) | inactive | – |
| OC[C@H]1O[C@@H](O[C@H]2[C@H](O)[C@@H](O)[C@H](O)O[C@@H]2CO)[C@H](O)[C@@H](O)[C@H]1O | inactive | – |
| Nc1ccc(N)c([N+](=O)[O-])c1 | inactive | – |

| SMILES | outcome | AC50 |
| --- | --- | --- |
| CC(=O)C1=C(C)[C@@H]2C[C@@]3(C1)[C@H](C)CC[C@H]3C2(C)C | inactive | – |
| CN(C)C(=O)Nc1ccccc1 | inactive | – |
| N=C1N=C(N)c2ccccc21 | inactive | – |
| c1coc(CNc2ncnc3nc[nH]c23)c1 | inactive | – |
| CCCCCCCC1CCCC1=O (stereo unspecified) | inactive | – |
| CC(C)=CC(=O)O | – | 3270 nM (active) |
| Nc1cc([N+](=O)[O-])ccc1C(=O)O | inactive | – |
| CCOC(=O)COC(=O)c1ccccc1C(=O)OCC | inactive | – |
| C=C/C(C)=C/C/C=C(\C)CCC=C(C)C | inactive | – |
| CC(=O)CCc1ccc(O)cc1 | inactive | – |
| CC(=O)Oc1c(C)c(C)c2c(c1C)CC[C@@](C)(CCC[C@H](C)CCC[C@H](C)CCCC(C)C)O2 | inactive | – |
| CCCCCCCCCCCCOCCOS(=O)(=O)O | – | 1980 nM (active) |
| CC1=CCC(C(C)C)=CC1 | inactive | – |
| CCCCCCOC(C)=O | inactive | – |
| O=C1Cc2ccccc2C1 | inactive | – |
| CN(C)CCCNCCCN(C)C | inactive | – |
| COC(=O)c1cccc(C(=O)OC)c1 | inactive | – |
| CC(O)CNCC(C)O (stereo unspecified) | – | 13100 nM (active) |
